Inconclusive results are not listed. Activity calls are given as the source filed them. The calls were made as follows: active = hit-call score of the fitted dose curve at least 0.9, where 1 is the maximum; inconclusive = response in the unintended direction; inactive = score below 0.9.
Tested on: not listed separately
Assay: ACEA_ER_AUC_viability: ACEA Biosciences xCELLigence Real-Time Cell Analysis on Estrogen Receptor Agonism for Viability (AID 2283782);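 also: hit means loss of impedance signal meaning reduced cell growth or viability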
Procedure, shortened: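 Viability endpoint: reduced impedance area under the curve relative to DMSO, recorded by real-time electrode sensing over ~80 h of continuous exposure. Duplicate plates of T47D in hormone-depleted medium; eight concentrations, 1:4 dilutions, 100 uM maximum.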

| SMILES | AC50 | outcome |
| --- | --- | --- |
| N#CSCSC#N | 6.97 µM (active) |  |
| CCOC(=O)COc1cc(-c2nn(C)c(OC(F)F)c2Cl)c(F)cc1Cl |  | inactive |
| CSc1nc(NC(C)C)nc(NC(C)C)n1 |  | inactive |
| CCCCOC(=O)c1ccccc1C(=O)O |  | inactive |
| CN(C)C(=O)Nc1cccc(C(F)(F)F)c1 |  | inactive |
| COc1ccc(C(=CC(=O)N2CCOCC2)c2ccc(Cl)cc2)cc1OC |  | inactive |
| CSc1nnc(C(C)(C)C)c(=O)n1N |  | inactive |
| CCCCOC(=O)[C@@H](C)Oc1ccc(Oc2ccc(C#N)cc2F)cc1 |  | inactive |
| CCc1cccc(CC)c1N(COC)C(=O)CCl |  | inactive |
| C#CCC1=C(C)C(OC(=O)C2C(C=C(C)C)C2(C)C)CC1=O (stereo not drawn) | 49.8 µM (active) |  |
| O=[N+]([O-])c1cc(C(F)(F)F)c(Cl)c([N+](=O)[O-])c1Nc1ncc(C(F)(F)F)cc1Cl | 3.24 µM (active) |  |
| CC(COc1ccc(Oc2ccccc2)cc1)Oc1ccccn1 (stereo not drawn) |  | inactive |
| CC(C)N(C(=O)SCC(Cl)=C(Cl)Cl)C(C)C | 77.3 µM (active) |  |
| CCOP(=S)(OCC)Oc1cc(C)nc(C(C)C)n1 | 82 µM (active) |  |
| CON=C(C(=O)OC)c1ccccc1CON=C(C)c1cccc(C(F)(F)F)c1 | 90.5 µM (active) |  |
| FC(F)C(F)(F)OCC(Cn1cncn1)c1ccc(Cl)cc1Cl (stereo not drawn) | 75.7 µM (active) |  |
| CCCOCC(=Nc1ccc(Cl)cc1C(F)(F)F)n1ccnc1 | 23.1 µM (active) |  |
| CCC(=NOC/C=C/Cl)C1=C(O)CC(C2CCOCC2)CC1=O (stereo not drawn) |  | inactive |

Biological target: AR (gene 367) (UniProt P10275)
Assay: ACEA_AR_agonist_80hr: ACEA Biosciences xCELLigence Real-Time Cell Analysis on Androgen Receptor Agonism for Proliferation (AID 2283783);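 also: hits increase impedance growth signal above DMSO baseline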
Procedure, shortened: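 Eight concentrations, 1:4 serial dilution from a 100 uM final top, in biological duplicate. Impedance-based real-time growth of 22Rv1 cells after overnight baseline, recorded hourly and read at 80 hours. Controls: testosterone, MG132, assay media.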

Chain of AR (gene 367) (P10275 whole entry, looked up): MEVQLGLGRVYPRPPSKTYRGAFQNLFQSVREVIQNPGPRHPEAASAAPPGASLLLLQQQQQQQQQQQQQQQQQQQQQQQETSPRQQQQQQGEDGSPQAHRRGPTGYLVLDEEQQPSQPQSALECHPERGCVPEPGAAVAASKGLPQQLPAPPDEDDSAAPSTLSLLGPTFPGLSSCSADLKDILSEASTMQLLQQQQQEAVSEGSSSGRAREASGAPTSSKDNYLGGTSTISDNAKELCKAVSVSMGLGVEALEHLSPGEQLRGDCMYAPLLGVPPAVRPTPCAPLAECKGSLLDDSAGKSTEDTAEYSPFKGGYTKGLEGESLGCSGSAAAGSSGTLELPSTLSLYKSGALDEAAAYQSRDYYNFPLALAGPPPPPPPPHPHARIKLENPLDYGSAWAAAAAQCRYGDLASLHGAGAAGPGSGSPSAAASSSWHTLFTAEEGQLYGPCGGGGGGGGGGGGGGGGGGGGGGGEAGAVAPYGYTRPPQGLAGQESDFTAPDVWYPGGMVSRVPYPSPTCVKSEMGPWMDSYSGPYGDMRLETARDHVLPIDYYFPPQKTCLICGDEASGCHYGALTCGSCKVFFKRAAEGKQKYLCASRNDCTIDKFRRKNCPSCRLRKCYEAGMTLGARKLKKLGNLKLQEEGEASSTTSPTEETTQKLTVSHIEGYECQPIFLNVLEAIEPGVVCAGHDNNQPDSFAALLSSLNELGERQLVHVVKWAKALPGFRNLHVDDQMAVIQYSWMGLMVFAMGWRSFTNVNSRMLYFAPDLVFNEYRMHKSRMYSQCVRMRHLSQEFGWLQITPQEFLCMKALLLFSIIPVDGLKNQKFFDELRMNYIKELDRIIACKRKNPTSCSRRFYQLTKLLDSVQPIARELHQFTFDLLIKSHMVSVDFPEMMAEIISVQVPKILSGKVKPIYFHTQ

| SMILES | outcome |
| --- | --- |
| CCCOc1nn(C(=O)NS(=O)(=O)c2ccccc2C(=O)OC)c(=O)n1C | inactive |
| CC(C)=CC1C(C(=O)OCN2C(=O)C3=C(CCCC3)C2=O)C1(C)C (stereo not drawn) | inactive |
| Cc1nn(-c2cc(NS(C)(=O)=O)c(Cl)cc2Cl)c(=O)n1C(F)F | inactive |

Tested on: not listed separately
Assay: STM_H9_NormalizedViability: Cytotoxicity Assessment at 120 hours in the Stemina devTOX quickPredict H9 human embryonic stem cell (hESC)-based Assay (AID 2283784)
Procedure, shortened: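 Viability of the cell layer was taken from live-cell protease cleavage of a fluorogenic substrate after compound exposure of undifferentiated H9 stem cells, with replenishment each 24h. Fluorescence was normalized to vehicle (0.1% DMSO).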

| SMILES | outcome | AC50 |
| --- | --- | --- |
| Cc1ccn2nc(S(=O)(=O)Nc3c(F)cccc3F)nc2n1 | inactive |  |
| N#CSCSC#N |  | 20.5 µM (active) |
| CSc1nc(NC(C)C)nc(NC(C)C)n1 | inactive |  |
| CN(C)C(=O)Nc1cccc(C(F)(F)F)c1 | inactive |  |
| CC(C)[C@H](C(=O)O[C@H](C#N)c1cccc(Oc2ccccc2)c1)c1ccc(Cl)cc1 | inactive |  |
| C[N+]1(C)CCCCC1 | inactive |  |
| CSc1nnc(C(C)(C)C)c(=O)n1N | inactive |  |
| CCOP(=S)(OCC)SCCSCC | inactive |  |
| CCCCOC(=O)[C@@H](C)Oc1ccc(Oc2ccc(C#N)cc2F)cc1 |  | 93.9 µM (active) |
| O=[N+]([O-])c1cc(C(F)(F)F)c(Cl)c([N+](=O)[O-])c1Nc1ncc(C(F)(F)F)cc1Cl |  | 16.3 µM (active) |
| CC(COc1ccc(Oc2ccccc2)cc1)Oc1ccccn1 (stereo not drawn) | inactive |  |
| CNc1cnn(-c2cccc(C(F)(F)F)c2)c(=O)c1Cl | inactive |  |
| CN(C)[C@@H]1C(=O)C(C(N)=O)=C(O)[C@@]2(O)C(=O)C3=C(O)c4c(O)cccc4[C@@](C)(O)[C@H]3[C@H](O)[C@@H]12 |  | 50 µM (active) |
| CC(C)N(C(=O)SCC(Cl)=C(Cl)Cl)C(C)C | inactive |  |
| Cc1nn(-c2cc(NS(C)(=O)=O)c(Cl)cc2Cl)c(=O)n1C(F)F | inactive |  |
| CCOP(=S)(OCC)Oc1cc(C)nc(C(C)C)n1 |  | 87.1 µM (active) |
| CSC1=N[C@@](C)(c2ccccc2)C(=O)N1Nc1ccccc1 |  | 30.1 µM (active) |
| CON=C(C(=O)OC)c1ccccc1CON=C(C)c1cccc(C(F)(F)F)c1 | inactive |  |
| FC(F)C(F)(F)OCC(Cn1cncn1)c1ccc(Cl)cc1Cl (stereo not drawn) | inactive |  |
| CCC(=NOC/C=C/Cl)C1=C(O)CC(C2CCOCC2)CC1=O (stereo not drawn) | inactive |  |

Biological target: AR (gene 367) (UniProt P10275)
Assay: ACEA_AR_antagonist_80hr: ACEA Biosciences xCELLigence Real-Time Cell Analysis on Androgen Receptor Antagonism for Proliferation (AID 2283787);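 also: 22Rv1 human prostate cancer cells with growth followed by electrical impedance; hits lower the impedance growth signal relative to DMSO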
Procedure, shortened: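 Impedance-based real-time growth of 22Rv1 prostate cells, read 80 h after dosing. Eight concentrations, 1:4 series, top 100 uM final (0.5% DMSO), n = 2; signal decrease scored against DMSO.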

| SMILES | outcome | AC50 |
| --- | --- | --- |
| CCCOc1nn(C(=O)NS(=O)(=O)c2ccccc2C(=O)OC)c(=O)n1C | inactive |  |
| N#CSCSC#N |  | 11.7 µM (active) |
| CCOC(=O)COc1cc(-c2nn(C)c(OC(F)F)c2Cl)c(F)cc1Cl |  | 28.1 µM (active) |
| CCCCOC(=O)c1ccccc1C(=O)O | inactive |  |
| CCC(=O)Nc1ccc(Cl)c(Cl)c1 |  | 20 µM (active) |
| COc1ccc(C(=CC(=O)N2CCOCC2)c2ccc(Cl)cc2)cc1OC |  | 15.8 µM (active) |
| CC(C)=CC1C(C(=O)OCN2C(=O)C3=C(CCCC3)C2=O)C1(C)C (stereo not drawn) |  | 69.8 µM (active) |
| CCc1cccc(CC)c1N(COC)C(=O)CCl |  | 63.9 µM (active) |
| CC(COc1ccc(Oc2ccccc2)cc1)Oc1ccccn1 (stereo not drawn) |  | 66.3 µM (active) |
| Nc1c(Cl)cc([N+](=O)[O-])cc1Cl |  | 50 µM (active) |
| CCCSP(=O)(OCC)SCCC |  | 34 µM (active) |
| CCOP(=O)(NC(C)C)Oc1ccc(SC)c(C)c1 (stereo not drawn) |  | 40.5 µM (active) |

From PubChem BioAssay (EPA / NIEHS)
